According to PubChem BioAssay (NCI):
The panel holds about 83,000 compounds, 20% with a hit somewhere; the sample as a whole holds those more often.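 Method: cells in 96-well plates; compound added at one concentration; 48 h incubation; percent growth measured; values under 10 scored active.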 Activity calls are given as the source filed them.

Assays:
Assay in all cases: NCI-60 one-dose screen, 48 h (100 = growth as untreated, 0 = no growth, -100 = all killed)
Conditions in all cases: 10 µM unless noted
T-47D breast = tested on: T-47D breast
MDA-MB-435 melanoma = tested on: MDA-MB-435 melanoma
SW-620 colon = tested on: SW-620 colon
MCF7 breast = tested on: MCF7 breast
HCT-116 colon = tested on: HCT-116 colon
HCC-2998 colon = tested on: HCC-2998 colon
KM12 colon = tested on: KM12 colon
BT-549 breast = tested on: BT-549 breast

Measured: growth

CC(C)(C)n1cc(-c2ccnc(NCCNS(=O)(=O)c3ccc(Cl)cc3)c2)c(-c2cccc(O)c2)n1
inactive: T-47D breast 38% | MDA-MB-435 melanoma 71.2% | SW-620 colon 28% | MCF7 breast 28.2% | HCT-116 colon 45.4% | HCC-2998 colon 36.7% | KM12 colon 42.5%

C=C1CCC2C(C)(CO)C(O)CCC2(C)C1CC(NCc1ccccc1)C1=CCOC1=O (stereo not drawn)
inactive: T-47D breast 97.7% | MDA-MB-435 melanoma 106% | SW-620 colon 97.3% | MCF7 breast 89.8% | HCT-116 colon 99.8% | HCC-2998 colon 108% | KM12 colon 104%

O=S(=O)(NCCCNc1nccc(-n2ccc3cccnc32)n1)c1ccc(Br)cc1
inactive: T-47D breast 95.6% | MDA-MB-435 melanoma 107% | SW-620 colon 110% | MCF7 breast 110% | HCT-116 colon 105% | HCC-2998 colon 121% | KM12 colon 98.3%

O=C(NCCNc1nccc(-n2ccc3cccnc32)n1)c1ccc(C(F)(F)F)cc1
inactive: T-47D breast 102% | MDA-MB-435 melanoma 99.9% | SW-620 colon 103% | MCF7 breast 95.6% | HCT-116 colon 100% | HCC-2998 colon 120% | KM12 colon 100%

COc1cc(/C=C/c2cc(/C=C/c3ccc(O)c(OC)c3)n(C(N)=O)n2)ccc1O
active: T-47D breast -7.56% | MDA-MB-435 melanoma -46% | SW-620 colon 0.998% | MCF7 breast -16.4% | HCT-116 colon -39.2% | HCC-2998 colon 7.85% | KM12 colon 3.47%

COc1ccc(S(=O)(=O)NCCCNc2nccc(-n3ccc4cccnc43)n2)cc1
inactive: T-47D breast 78.2% | MDA-MB-435 melanoma 98.4% | SW-620 colon 113% | MCF7 breast 98.7% | HCT-116 colon 105% | HCC-2998 colon 111% | KM12 colon 94.6%

N=c1ccc2nc3ccc(N)cc3sc-2c1
active: T-47D breast 5.98% | MDA-MB-435 melanoma -56.6% | HCT-116 colon 1.01%
inactive: SW-620 colon 31.7% | MCF7 breast 14.6% | HCC-2998 colon 53.2% | KM12 colon 18.1%

C=C1CCC2C(C)(CO)C(O)CCC2(C)C1C/C=C1/C(=O)OCC1Oc1ccccc1C (stereo not drawn)
inactive: T-47D breast 84.9% | MDA-MB-435 melanoma 59.3% | SW-620 colon 17.9% | MCF7 breast 29.5% | HCT-116 colon 71.4% | HCC-2998 colon 125% | KM12 colon 78.3%

CCN(CC)CCC(CNc1ccnc2cc(Cl)ccc12)c1ccccc1 (stereo not drawn)
inactive: T-47D breast 71% | SW-620 colon 62.3% | MCF7 breast 26.3% | HCT-116 colon 28.3% | HCC-2998 colon 68.2% | KM12 colon 84.1%
active: MDA-MB-435 melanoma -2.6%

CCN(CC)CCC(CNc1ccnc2cc(Cl)ccc12)c1ccc(Cl)cc1 (stereo not drawn)
inactive: KM12 colon 17.9%
active: T-47D breast -76% | MDA-MB-435 melanoma -72.2% | SW-620 colon -67.8% | MCF7 breast -70.7% | HCT-116 colon -26.9% | HCC-2998 colon -64.8%

COc1ccc(C(=O)n2nc(/C=C/c3ccc(O)c(OC)c3)cc2/C=C/c2ccc(O)c(OC)c2)cc1
inactive: HCC-2998 colon 16.4%
active: T-47D breast -4.93% | MDA-MB-435 melanoma -22.5% | SW-620 colon 4.16% | MCF7 breast -3.07% | HCT-116 colon -0.661% | KM12 colon 6.33%

O=C(NNC(=O)N1c2ccccc2C=Cc2ccccc21)c1ccc2ccccc2c1
inactive: T-47D breast 87.4% | MDA-MB-435 melanoma 103% | SW-620 colon 101% | MCF7 breast 86% | HCT-116 colon 103% | HCC-2998 colon 102% | KM12 colon 98.6%

CC(=O)Nc1ccc(S(=O)(=O)n2ccc(-c3ccc4c(c3)CCC(C)(C)O4)n2)cc1
inactive: T-47D breast 31.1% | MDA-MB-435 melanoma 67.3% | SW-620 colon 82.5% | MCF7 breast 66.2% | HCT-116 colon 29.9% | HCC-2998 colon 83.3% | KM12 colon 67.4%

O=[N+]([O-])c1ccc(C(c2ccccc2)c2ccccc2)cc1
inactive: T-47D breast 109% | MDA-MB-435 melanoma 99.5% | SW-620 colon 87.5% | MCF7 breast 84.9% | HCT-116 colon 70.4% | HCC-2998 colon 92% | KM12 colon 90.9%

Cc1ccc(C(=O)NCCCNc2nccc(-n3ccc4cccnc43)n2)cc1
inactive: T-47D breast 90.6% | MDA-MB-435 melanoma 104% | SW-620 colon 109% | MCF7 breast 103% | HCT-116 colon 93.7% | HCC-2998 colon 109% | KM12 colon 103%

Cc1ccc(S(=O)(=O)NCCNc2cc(-c3cn(C(C)(C)C)nc3-c3cccc(O)c3)ccn2)cc1
inactive: T-47D breast 45.1% | MDA-MB-435 melanoma 78.1% | SW-620 colon 39.7% | MCF7 breast 41.6% | HCT-116 colon 62.1% | HCC-2998 colon 43% | KM12 colon 65.1%

Cc1ccc(S(=O)(=O)NCCCNc2cc(-c3cn(C(C)(C)C)nc3-c3cccc(O)c3)ccn2)cc1
inactive: T-47D breast 44.2% | MDA-MB-435 melanoma 63.1% | SW-620 colon 19.1% | MCF7 breast 45.7% | HCT-116 colon 52.5% | HCC-2998 colon 50.3% | KM12 colon 39.8%

O=C(NNC(=O)N1c2ccccc2C=Cc2ccccc21)c1ccccc1
inactive: T-47D breast 102% | MDA-MB-435 melanoma 103% | SW-620 colon 107% | MCF7 breast 95.6% | HCT-116 colon 103% | HCC-2998 colon 114% | KM12 colon 105%

CC(C)(C)n1cc(-c2ccnc(NCCCNS(=O)(=O)c3ccc(F)cc3)c2)c(-c2cccc(O)c2)n1
inactive: T-47D breast 31.2% | MDA-MB-435 melanoma 58.6% | MCF7 breast 16.7% | HCT-116 colon 32% | KM12 colon 28.2%
active: SW-620 colon 8.4% | HCC-2998 colon 9.22%

CC(C)(C)n1cc(-c2ccnc(NCCNS(=O)(=O)c3ccc(C(F)(F)F)cc3)c2)c(-c2cccc(O)c2)n1
inactive: T-47D breast 32.1% | MDA-MB-435 melanoma 63.3% | SW-620 colon 25.9% | MCF7 breast 17.3% | HCT-116 colon 29.5% | KM12 colon 41.8%
active: HCC-2998 colon -0.263%

c1cc(C2=N[C@@H]3c4ccccc4C[C@@H]3O2)nc(C2=N[C@@H]3c4ccccc4C[C@@H]3O2)c1
inactive: T-47D breast 101% | MDA-MB-435 melanoma 104% | SW-620 colon 107% | MCF7 breast 88.1% | HCT-116 colon 103% | HCC-2998 colon 104% | KM12 colon 103%

Cc1ccc(Nc2nnc(-c3ccc(Cl)cc3)o2)c(C)c1
active: MDA-MB-435 melanoma 6.82%
inactive: T-47D breast 75.6% | SW-620 colon 56.5% | MCF7 breast 56.9% | HCT-116 colon 83.9% | HCC-2998 colon 84.8% | KM12 colon 65.7%

Cn1cnc2c(N3CCN(C(=O)OCc4ccc5c(Cl)cc(Cl)c(O)c5n4)CC3)nc(Cl)nc21
inactive: T-47D breast 61% | MDA-MB-435 melanoma 67.5% | SW-620 colon 85.9% | MCF7 breast 73% | HCT-116 colon 53.1% | HCC-2998 colon 94.1% | KM12 colon 56.9%

CC(C)(C)n1cc(-c2ccnc(NCCCNS(=O)(=O)c3ccc(Cl)cc3)c2)c(-c2cccc(O)c2)n1
active: T-47D breast 5.38% | SW-620 colon -38% | MCF7 breast -12.1% | HCT-116 colon 6.49% | HCC-2998 colon -81.5% | KM12 colon -36.5%
inactive: MDA-MB-435 melanoma 15.6%

O=C(NCCCNc1nccc(-n2ccc3cccnc32)n1)c1c(F)cccc1F
inactive: T-47D breast 97.1% | MDA-MB-435 melanoma 105% | SW-620 colon 107% | MCF7 breast 88.4% | HCT-116 colon 101% | HCC-2998 colon 104% | KM12 colon 106%

C=C1CCC2C(C)(CO)C(O)CCC2(C)C1C/C=C1/C(=O)OCC1O/C=C/c1ccccc1 (stereo not drawn)
active: SW-620 colon 5.82%
inactive: T-47D breast 33.4% | MDA-MB-435 melanoma 75.8% | MCF7 breast 32.6% | HCT-116 colon 58.5% | HCC-2998 colon 101% | KM12 colon 74.8%

N#C/C(=C1C=C/C(=N/O)C(Cl)=C/1)c1ccc(Cl)cc1
inactive: BT-549 breast 87.2% | MDA-MB-435 melanoma 29.5% | SW-620 colon 59.2% | MCF7 breast 13.7% | HCC-2998 colon 101%
active: HCT-116 colon 1.93% | KM12 colon -46.4%

O=C1Nc2ccc3c(c2/C1=C\c1cc2c(cc1Br)OCO2)OCO3
active: MDA-MB-435 melanoma -38.7% | SW-620 colon 7.57% | MCF7 breast 4.51% | HCT-116 colon -2.7% | KM12 colon -6.85%
inactive: BT-549 breast 27.8% | HCC-2998 colon 43.6%

O=[N+]([O-])c1cc(S(=O)(=O)Oc2ccccc2)ccc1Cl
active: MCF7 breast -64.3% | HCT-116 colon -54.8% | HCC-2998 colon -77.9% | KM12 colon -71.8%
inactive: BT-549 breast 30.2% | MDA-MB-435 melanoma 19.1% | SW-620 colon 23.5%

O=c1cc(Cc2ccc([N+](=O)[O-])cc2)[nH]c(=O)[nH]1
inactive: BT-549 breast 98.3% | MDA-MB-435 melanoma 107% | SW-620 colon 103% | MCF7 breast 106% | HCT-116 colon 103% | HCC-2998 colon 105% | KM12 colon 106%

Cn1c(=O)c2[nH]c(C3CC=CCC3)nc2n(C)c1=O (stereo not drawn)
inactive: BT-549 breast 108% | MDA-MB-435 melanoma 106% | SW-620 colon 101% | MCF7 breast 102% | HCT-116 colon 106% | HCC-2998 colon 104% | KM12 colon 108%

CCN(CC)CCC(CNc1c2ccc(Cl)cc2nc2ccc(OC)cc12)c1ccccc1 (stereo not drawn)
active: T-47D breast -58.8% | MDA-MB-435 melanoma -80.4% | SW-620 colon -49.7% | HCT-116 colon -36% | HCC-2998 colon -72% | KM12 colon -24.1%
